High-throughput results from PubChem.
INS-1E GSIS act = GLuc luminescence reporter in INS-1E cells, primary screen for activators of glucose-dependent secretion of insulin | 370,000 tested, 0.61% active | INS-1E GLuc reporter insulin secretion, 2-3 h | activation, % at 16.6 µM;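 active = lowest replicate activation of at least 40%, so every replicate reaches that level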
ERAP1 inh = inhibitors of human ERAP1 aminopeptidase | Q9NZ08 | recombinant ERAP1, Leu-AMC fluorescence, 60 min | inhibition, % at 10.7 µM | 340,000 tested, 0.15% active;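 active = mean replicate inhibition of at least 30%, or all replicates individually reaching that 30% level; inactive = mean below 30% and not every replicate reaching it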
Target sequence (Q9NZ08 whole entry, looked up): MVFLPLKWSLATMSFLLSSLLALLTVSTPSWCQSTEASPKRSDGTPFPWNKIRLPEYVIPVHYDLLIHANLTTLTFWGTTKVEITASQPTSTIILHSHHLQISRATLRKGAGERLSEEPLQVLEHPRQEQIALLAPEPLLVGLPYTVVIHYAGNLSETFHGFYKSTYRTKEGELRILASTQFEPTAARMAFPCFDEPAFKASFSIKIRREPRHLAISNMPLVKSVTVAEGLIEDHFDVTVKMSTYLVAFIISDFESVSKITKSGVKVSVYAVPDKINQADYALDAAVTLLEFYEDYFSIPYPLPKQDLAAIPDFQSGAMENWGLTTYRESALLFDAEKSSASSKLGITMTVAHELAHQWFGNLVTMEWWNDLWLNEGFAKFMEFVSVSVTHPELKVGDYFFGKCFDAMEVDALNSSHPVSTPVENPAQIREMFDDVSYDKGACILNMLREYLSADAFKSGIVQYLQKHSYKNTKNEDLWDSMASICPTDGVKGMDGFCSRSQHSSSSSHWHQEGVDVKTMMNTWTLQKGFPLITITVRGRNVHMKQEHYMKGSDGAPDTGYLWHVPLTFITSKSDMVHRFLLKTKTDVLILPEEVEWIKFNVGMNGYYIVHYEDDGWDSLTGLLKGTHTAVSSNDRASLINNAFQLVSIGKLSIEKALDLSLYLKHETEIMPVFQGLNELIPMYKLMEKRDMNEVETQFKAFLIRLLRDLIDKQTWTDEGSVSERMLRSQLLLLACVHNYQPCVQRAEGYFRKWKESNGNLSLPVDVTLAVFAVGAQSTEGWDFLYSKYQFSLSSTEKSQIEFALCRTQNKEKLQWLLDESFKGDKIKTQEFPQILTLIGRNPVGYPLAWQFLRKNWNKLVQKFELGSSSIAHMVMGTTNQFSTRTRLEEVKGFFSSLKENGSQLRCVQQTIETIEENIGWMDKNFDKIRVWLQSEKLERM
PGC1a acetyl inh = modulators of PGC1a acetylation; 350,000 tested, 0.17% active; inhibition, % at 15.6 µM; AID 651687; U2OS PGC1a acetylation, AlphaScreen anti-acetyl-lysine; with virally co-expressed GCN5 acetyltransferase;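 active = every replicate shows inhibition of at least 40%; inconclusive = mean inhibition at least 40% but some replicate below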
CaV13 ICDI inh = Primary screen for inhibitors of IQ motif and Ca2+-dependent inactivation inhibitor domain binding in CACNA1D, Förster resonance energy transfer in living cells, … | HEK cells, CFP/YFP FRET ICDI-IQ, plate reader, 10 min; percent FRET-ratio fall versus neutral wells | inhibition, % at 12.3 µM | 340,000 tested, 0.098% active | AID 743397;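 active = mean replicate inhibition of at least 30% and at least 1% of replicates passing that level; inconclusive = only one of the two criteria is met; inactive = neither criterion is met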
DENV2 CPE rescue = DENV2-induced cell death inhibition. DENV2-infected cells, cytopathic effect rescue, plate reader. CPE inhibition, % at 9.99 µM. 350,000 tested, 1.7% active. AID 651640; in the data active = CPE inhibition above about 20%, passing the limit was not always enough; inconclusive = no clear call, values can overlap the other calls; tested in BHK-21 cells
Ecoli rRNA inh = selective bacterial rRNA inhibition in E. coli; 350,000 tested, 1.6% active; GFP signal change (wild-type ribosome), % (no concentration beside the values); AID 720706; E. coli WT GFP vs humanized-ribosome RFP mutants, fluorescence, 24 h; hits give low values; DMSO median 0, no signal -100;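 active = significant combined selectivity score with lowered wild-type GFP, culture density cut under 30%, mutant RFP and density less affected; inactive = any of these conditions unmet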
Large screens that a line does not name were inactive; ! = repeats disagree. Only some compounds are listed: those with a hit (about 3.2% of all), similar ones and a draw of the others.

Fc1cccc(Cc2c(C3CCCCC3)nc3ccc(Cl)cn23)c1	none
CC(C)NC(=O)N(C)C[C@H]1Oc2ccc(NS(=O)(=O)c3ccc(F)cc3)cc2C(=O)N([C@@H](C)CO)C[C@@H]1C	none (no result: ERAP1 inh, CaV13 ICDI inh)
CN1C(C(=O)NCc2ccc(OC(F)(F)F)cc2)CC2Cn3c(nc4ccccc43)C21 (stereo unspecified)	DENV2 CPE rescue 32 (no result: ERAP1 inh)
Cc1[nH]c2ccccc2c1C1=CC(=O)C=CC1=O	ERAP1 inh 78
C/C=C/c1cnc2c(c1)C(=O)N([C@@H](C)CO)C[C@@H](C)[C@H](CN(C)C(=O)C1CCOCC1)O2	none (no result: CaV13 ICDI inh)
COC(=O)c1ccc(CN2CCCC(CO)(Cc3ccccc3F)C2)cc1 (stereo unspecified)	Ecoli rRNA inh -20.0
CC(C)NC(=O)Nc1ccc2c(c1)C(=O)N([C@H](C)CO)C[C@H](C)[C@H](CN(C)CC1CC1)OCCCC[C@@H](C)O2	DENV2 CPE rescue 107 (no result: CaV13 ICDI inh)
Cc1cc(S(=O)(=O)Nc2ccc3ccccc3c2)c(C)s1	Ecoli rRNA inh -50.6 (no result: DENV2 CPE rescue)
Cc1nn(-c2ccccc2)nc1C(=O)NNC(=O)c1cccc2ccccc12	Ecoli rRNA inh -21 (no result: PGC1a acetyl inh)
CCc1ccccc1NC(=S)NCC1CCN(c2ccc(OC)cc2)C1 (stereo unspecified)	Ecoli rRNA inh -18.4
C[C@H](CO)N1C[C@H](C)[C@@H](CN(C)C(=O)Nc2ccc(F)cc2)Oc2ccc(NC(=O)Nc3ccc4c(c3)OCO4)cc2CC1=O	none (no result: ERAP1 inh, CaV13 ICDI inh)
OC[C@@H]1[C@@H](c2ccccc2)C2(CN(Cc3cccnc3)C2)N1Cc1ccncc1	none (no result: CaV13 ICDI inh)
O=C(O)C[C@H]1C[C@@H]2c3cc(NC(=O)Nc4ccccc4)ccc3O[C@@H]2[C@H](CO)O1	none (no result: CaV13 ICDI inh)
COC(=O)c1ccc(C)c(-n2c(=O)n(Cc3ccccc3)c(=O)c3[nH]cnc32)c1	INS-1E GSIS act 44
O=C(C1CCCN(S(=O)(=O)c2cccc3nonc23)C1)N1CCN(c2ccccc2)CC1 (stereo unspecified)	Ecoli rRNA inh -29
CCc1noc(C)c1C(=O)OCC(=O)c1ccc(OC)c(OC)c1	none
CCOC(=O)c1c(C)nc(C)c(C(=O)OCC)c1-c1ccc(OC)cc1	Ecoli rRNA inh -38
COc1ccc(-c2ccc([C@H]3[C@@H](CO)N4CCCCN(S(=O)(=O)c5cccs5)C[C@H]34)cc2)cc1	DENV2 CPE rescue 26 (no result: CaV13 ICDI inh)
C[C@@H]1CN([C@H](C)CO)C(=O)c2cc(NC(=O)Cc3ccccc3)ccc2O[C@@H](C)CCCCO[C@H]1CN(C)S(C)(=O)=O	DENV2 CPE rescue inconclusive (no result: CaV13 ICDI inh)
CCCNC(=O)C[C@@H]1CC[C@@H]2[C@H](COc3ccc(NC(=O)c4cccc(OC)c4)cc3C(=O)N2C)O1	DENV2 CPE rescue inconclusive (no result: CaV13 ICDI inh)
CC(C)c1ccc(/C=C/C(=O)Nc2nc3ccc([N+](=O)[O-])cc3s2)cc1	none (no result: INS-1E GSIS act, ERAP1 inh, DENV2 CPE rescue, Ecoli rRNA inh)
N#C[C@H]1[C@@H](c2ccccc2C2=CCCCC2)[C@H](CO)N1C(=O)Cc1ccncc1	none (no result: PGC1a acetyl inh, CaV13 ICDI inh)
COc1ccc2c3c(n(C)c2c1)[C@H](CO)N(CC1CC1)CC31CCN(C(=O)CC2CC2)CC1	none (no result: ERAP1 inh, PGC1a acetyl inh, CaV13 ICDI inh, DENV2 CPE rescue)
CNC[C@@H]1Oc2ccc(NC(=O)Nc3c(C)noc3C)cc2CC(=O)N([C@@H](C)CO)C[C@H]1C	none (no result: ERAP1 inh, CaV13 ICDI inh, DENV2 CPE rescue)
O=C(CSCc1ccccc1)N/N=C/c1ccccc1OCc1ccccc1	Ecoli rRNA inh -26.6
CN1CC(c2ccccc2)Oc2ccccc2C1=S (stereo unspecified)	Ecoli rRNA inh -36.2 (no result: PGC1a acetyl inh)
O=c1c2ccccc2c(C=NCCCN2CCOCC2)c(O)n1Cc1ccc2c(c1)OCO2	Ecoli rRNA inh -29 (no result: PGC1a acetyl inh, CaV13 ICDI inh)
COc1ccccc1N1CCN(C(=O)Cn2c(=O)oc3cc(S(=O)(=O)N4CCCC4)ccc32)CC1	DENV2 CPE rescue 33
Cc1ccc(-c2cnc3c(c2)C(=O)N([C@@H](C)CO)C[C@@H](C)[C@@H](CN(C)C(=O)c2cccc(F)c2)O3)cc1	none (no result: CaV13 ICDI inh)
O=C(O)C1=C[C@H](C2CC2)C[C@H](OCc2ccc(CO)cc2)O1	DENV2 CPE rescue 22!
CCCCCCCCCCCCCCCC(O)C[N+](C)(C)CCO (stereo unspecified)	INS-1E GSIS act 363, ERAP1 inh 50 (no result: PGC1a acetyl inh)
CC(=O)CC[N+](C)(C)C	ERAP1 inh 37 (no result: PGC1a acetyl inh)
CCOc1ccc(CCNC(=O)COC(=O)COc2ccc(Cl)cc2)cc1OCC	INS-1E GSIS act 45.0 (no result: PGC1a acetyl inh)
COCCn1c(=S)[nH]c2sc3c(c2c1=O)CCCC3	INS-1E GSIS act 45, DENV2 CPE rescue inconclusive (no result: PGC1a acetyl inh)
O=C(NCC[C@@H]1CC[C@H](NS(=O)(=O)c2ccccc2)[C@H](CO)O1)c1ccc2c(c1)OCO2	none (no result: CaV13 ICDI inh)
COc1ccc(NC(=O)N2CCCCC2c2cccnc2)cc1 (stereo unspecified)	none
CCCN(C)C[C@H]1Oc2cc(-c3cccc(F)c3)ccc2S(=O)(=O)N([C@H](C)CO)C[C@H]1C	none (no result: ERAP1 inh, CaV13 ICDI inh, DENV2 CPE rescue)
CCN(CC(=O)Nc1cccc(OC)c1)CC(=O)Nc1ccc(Br)c(C)c1	Ecoli rRNA inh -54
c1ccc(-c2csc(-c3cccnc3)n2)cc1	none
COc1ccc(C(=O)N2CCCCC2c2cc(C(=O)Nc3ccc(OC)cc3C)no2)cc1 (stereo unspecified)	none
C[C@@H]1CCCCO[C@H](CN(C)CC2CC2)[C@@H](C)CN([C@H](C)CO)C(=O)c2cc(NS(=O)(=O)c3ccccc3)ccc2O1	none (no result: CaV13 ICDI inh)
COc1ccc(C2=CC(=O)C[C@H](c3ccc(OC)cc3)C2)cc1	none
CCCN(C)C[C@H]1Oc2ncc(C#CC3(O)CCCC3)cc2C(=O)N([C@H](C)CO)C[C@H]1C	DENV2 CPE rescue 27 (no result: CaV13 ICDI inh)
O=C(CSc1nnc(SCc2ccc(Cl)cc2)s1)N/N=C/c1c[nH]c2ccccc12	INS-1E GSIS act 96.5 (no result: ERAP1 inh, PGC1a acetyl inh, DENV2 CPE rescue, Ecoli rRNA inh)
CC(C)NC(=O)N(C)C[C@H]1Oc2ccc(NC(=O)CCC(F)(F)F)cc2C(=O)N([C@@H](C)CO)C[C@@H]1C	DENV2 CPE rescue 23.2 (no result: CaV13 ICDI inh)
C[C@@H]1CN([C@H](C)CO)S(=O)(=O)c2ccc(C#Cc3ccccc3)cc2O[C@@H]1CN(C)C(=O)c1ccccn1	DENV2 CPE rescue 42.2 (no result: CaV13 ICDI inh)
C[C@@H]1CN([C@@H](C)CO)C(=O)c2c(c3ccccc3n2C)-c2ccccc2CO[C@H]1CN(C)CC1CCCCC1	none (no result: ERAP1 inh, PGC1a acetyl inh, CaV13 ICDI inh, DENV2 CPE rescue)
CC(C)NC(=O)N[C@@H]1CC[C@H](CCn2cc(-c3ccc(F)cc3)nn2)O[C@@H]1CO	none (no result: CaV13 ICDI inh)
C[C@@H]1CCCCO[C@@H](CN(C)Cc2ccc(Cl)c(Cl)c2)[C@@H](C)CN([C@@H](C)CO)C(=O)c2cc(NS(=O)(=O)c3ccccc3)ccc2O1	DENV2 CPE rescue 23 (no result: CaV13 ICDI inh)
COc1ccccc1N1CCN(C(=O)c2cc(S(=O)(=O)N3CCCCC3)ccc2C)CC1	DENV2 CPE rescue 34 (no result: INS-1E GSIS act)
CSc1ccc(C(=O)NCC2CCN(C(=O)C(=O)c3cc4ccccc4o3)CC2)cc1	Ecoli rRNA inh -14 (no result: PGC1a acetyl inh)
